According to the OligoGym collection:
Also: reference of the scale not given here.

These sequences were tested against STK11 (assay: pooled miR-30 sensor sort-seq; sequence = guide strand). Details: shRNA.
Work on TTTCTGCTTCTCTTCGTTGTAT yielded a sensor-assay potency score (higher = more potent) of 0.0401. Sequence TATAACACATCCACCAGCTGGA has a sensor-assay potency score (higher = more potent) of 0.528. For ATCAGCTGACAGAAGTACCCGT, the sensor-assay potency score (higher = more potent) was -0.0103. TCAGCTGACAGAAGTACCCGTG gave a sensor-assay potency score (higher = more potent) of 0.17. With TCTTCTTGAGGATCTTGACGGC the sensor-assay potency score (higher = more potent) was -0.46. TCGCAACTTCTTCTTCTTGAGG was tested, and the sensor-assay potency score (higher = more potent) was -1.45. TTCTTCTTGAGGATCTTGACGG gave a sensor-assay potency score (higher = more potent) of -0.484. With TTCGCAACTTCTTCTTCTTGAG the sensor-assay potency score (higher = more potent) was -0.46. Sequence TTCGTTGTATAACACATCCACC has a sensor-assay potency score (higher = more potent) of -1.02. Sequence TTTTTGTGCCGTAACCTCCTCA has a sensor-assay potency score (higher = more potent) of 0.218. In the case of TAACACATCCACCAGCTGGATG, the sensor-assay potency score (higher = more potent) is reported as -1.1. TACATTTTCTGCTTCTCTTCGT showed a sensor-assay potency score (higher = more potent) of 0.646.

Each sequence was assayed against STK24 in the same assay as above. Details: shRNA.
Sequence TTCTAATAGATCTAGTGCGGAG has a sensor-assay potency score (higher = more potent) of -0.878. TAATTGTAGATAAACACTGAGA showed a sensor-assay potency score (higher = more potent) of -0.826. In the case of TAATATAGTAGCGATCTGGGTT, the sensor-assay potency score (higher = more potent) is reported as 0.44. TTTCCTTCCAACGTCGGTGGGT gave a sensor-assay potency score (higher = more potent) of 0.554. TGGACTGTCACACTGACTCAGC gave a sensor-assay potency score (higher = more potent) of -1.39. Work on TACATATGGACTGTCACACTGA yielded a sensor-assay potency score (higher = more potent) of 0.632. Sequence TTGTGCTTCAATAACTCCTTAG has a sensor-assay potency score (higher = more potent) of -0.488. Work on TTTCATCTTATTTCTGTCCAAG yielded a sensor-assay potency score (higher = more potent) of -0.728. TCTCGGATTGTGAAGATCCAGT showed a sensor-assay potency score (higher = more potent) of -1.01. In the case of TATACAAATCTGTACACCCATC, the sensor-assay potency score (higher = more potent) is reported as -1.31. TTTCTCTTAATATAGTAGCGAT gave a sensor-assay potency score (higher = more potent) of -0.861.
